Experimental data: the supplement of paper PMC11732987, “Enantioselective OTUD7B fragment discovery through chemoproteomics screening and high-throughput optimisation” (Communications Chemistry, 2025)

Assays:
Assay in all cases: log2 ratio of Biotin-Ahx-Ub-VS probe labelling (compound/DMSO); higher = less target engagement, active = hit call of the paper (q ≤ 0.05, log2 ratio ≤ -1)
Settings in all cases: treatment time: 3 h
[1] = compound: CCC1N(CCc2sccc12)C(=O)CCl
In short: (§1)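 DUBs in HEK293T lysate were labelled with Biotin-Ahx-Ub-VS (0.5 µM final, 1 h) after a 3 h treatment with compound at 50 or 200 µM or with DMSO, done in triplicate on 495 µg of lysate per sample. NeutrAvidin-enriched proteins were digested with LysC and trypsin and run by diaPASEF LC-MS/MS. Median-normalised label-free quantities gave average base-two log ratios of compound to DMSO by unpaired t-test, restricted to proteins with at least 2 unique peptides.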

[2] = compound: CN1c2ccccc2C(CS1(=O)=O)NC(=O)CCl
In short: as §1

[3] = compound: Cl.ClCC(=O)N1CCc2ncncc2C1
In short: as §1

[4] = compound: Cl.Cn1ncc2C(CCCc12)NC(=O)CCl
In short: as §1

[5] = compound: ClCC(=O)NC1CCOc2ccccc12
In short: as §1

[6] = compound: ClCC(=O)NC1CCCc2ccccc12
In short: (§2)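 Values are average ratios of compound to vehicle from an unpaired t-test, limited to proteins with at least two unique peptides. HEK293T lysate (495 µg per sample, in Tris/CHAPS/IGEPAL buffer with protease inhibitors) was exposed in triplicate to a concentration series of compound or to vehicle for 3 h, then to Biotin-Ahx-Ub-VS at 0.5 µM final for 1 h. Labelled deubiquitinases were enriched on NeutrAvidin, digested with LysC and trypsin, and analysed by diaPASEF LC-MS/MS. Ratios are given on a log2 scale from Spectronaut label-free protein quantities normalised to the global median.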

[7] = compound: ClCC(=O)N[C@@H]1CCCc2ccccc12
In short: as §2

[8] = compound: ClCC(=O)N[C@H]1CCCc2ccccc12
In short: as §2

[9] = compound: CCC1N(CCc2cc(OC)c(Cl)cc12)C(=O)CCl
In short: as §1

[10] = compound: CCCC1N(CCc2cc(OC)c(OC)cc12)C(=O)CCl
In short: as §1

[11] = compound: CN(Cc1cccc(Br)c1)C(=O)CCl
In short: as §1

[12] = compound: CN(Cc1cccc(OCc2ccccc2C)c1)C(=O)CCl
In short: as §1

[13] = compound: CN(Cc1ccccc1)C(=O)CCl
In short: as §1

[14] = compound: COc1ccc(CN(C)C(=O)CCl)cc1
In short: as §1

[15] = compound: COc1cccc(CN(CCCc2ccccc2)C(=O)CCl)c1
In short: as §1

[16] = compound: ClCC(=O)N1CCc2cc(Cl)c(Cl)cc2C1
In short: as §1

[17] = compound: ClCC(=O)N1CCc2nc(ncc2C1)-c1ccccc1
In short: as §1

[18] = compound: ClCC(=O)N1CCc2nocc2C1
In short: as §1

[19] = compound: ClCC(=O)N1CCc2scc(Br)c2C1
In short: as §1

[20] = compound: ClCC(=O)NC(C1CCCC1)c1cccs1
In short: as §1

Measured: log2 ratio of Biotin-Ahx-Ub-VS probe labelling

USP34 (UniProt Q70CQ2)
UniProt Q70CQ2, sequence (Q70CQ2 whole entry): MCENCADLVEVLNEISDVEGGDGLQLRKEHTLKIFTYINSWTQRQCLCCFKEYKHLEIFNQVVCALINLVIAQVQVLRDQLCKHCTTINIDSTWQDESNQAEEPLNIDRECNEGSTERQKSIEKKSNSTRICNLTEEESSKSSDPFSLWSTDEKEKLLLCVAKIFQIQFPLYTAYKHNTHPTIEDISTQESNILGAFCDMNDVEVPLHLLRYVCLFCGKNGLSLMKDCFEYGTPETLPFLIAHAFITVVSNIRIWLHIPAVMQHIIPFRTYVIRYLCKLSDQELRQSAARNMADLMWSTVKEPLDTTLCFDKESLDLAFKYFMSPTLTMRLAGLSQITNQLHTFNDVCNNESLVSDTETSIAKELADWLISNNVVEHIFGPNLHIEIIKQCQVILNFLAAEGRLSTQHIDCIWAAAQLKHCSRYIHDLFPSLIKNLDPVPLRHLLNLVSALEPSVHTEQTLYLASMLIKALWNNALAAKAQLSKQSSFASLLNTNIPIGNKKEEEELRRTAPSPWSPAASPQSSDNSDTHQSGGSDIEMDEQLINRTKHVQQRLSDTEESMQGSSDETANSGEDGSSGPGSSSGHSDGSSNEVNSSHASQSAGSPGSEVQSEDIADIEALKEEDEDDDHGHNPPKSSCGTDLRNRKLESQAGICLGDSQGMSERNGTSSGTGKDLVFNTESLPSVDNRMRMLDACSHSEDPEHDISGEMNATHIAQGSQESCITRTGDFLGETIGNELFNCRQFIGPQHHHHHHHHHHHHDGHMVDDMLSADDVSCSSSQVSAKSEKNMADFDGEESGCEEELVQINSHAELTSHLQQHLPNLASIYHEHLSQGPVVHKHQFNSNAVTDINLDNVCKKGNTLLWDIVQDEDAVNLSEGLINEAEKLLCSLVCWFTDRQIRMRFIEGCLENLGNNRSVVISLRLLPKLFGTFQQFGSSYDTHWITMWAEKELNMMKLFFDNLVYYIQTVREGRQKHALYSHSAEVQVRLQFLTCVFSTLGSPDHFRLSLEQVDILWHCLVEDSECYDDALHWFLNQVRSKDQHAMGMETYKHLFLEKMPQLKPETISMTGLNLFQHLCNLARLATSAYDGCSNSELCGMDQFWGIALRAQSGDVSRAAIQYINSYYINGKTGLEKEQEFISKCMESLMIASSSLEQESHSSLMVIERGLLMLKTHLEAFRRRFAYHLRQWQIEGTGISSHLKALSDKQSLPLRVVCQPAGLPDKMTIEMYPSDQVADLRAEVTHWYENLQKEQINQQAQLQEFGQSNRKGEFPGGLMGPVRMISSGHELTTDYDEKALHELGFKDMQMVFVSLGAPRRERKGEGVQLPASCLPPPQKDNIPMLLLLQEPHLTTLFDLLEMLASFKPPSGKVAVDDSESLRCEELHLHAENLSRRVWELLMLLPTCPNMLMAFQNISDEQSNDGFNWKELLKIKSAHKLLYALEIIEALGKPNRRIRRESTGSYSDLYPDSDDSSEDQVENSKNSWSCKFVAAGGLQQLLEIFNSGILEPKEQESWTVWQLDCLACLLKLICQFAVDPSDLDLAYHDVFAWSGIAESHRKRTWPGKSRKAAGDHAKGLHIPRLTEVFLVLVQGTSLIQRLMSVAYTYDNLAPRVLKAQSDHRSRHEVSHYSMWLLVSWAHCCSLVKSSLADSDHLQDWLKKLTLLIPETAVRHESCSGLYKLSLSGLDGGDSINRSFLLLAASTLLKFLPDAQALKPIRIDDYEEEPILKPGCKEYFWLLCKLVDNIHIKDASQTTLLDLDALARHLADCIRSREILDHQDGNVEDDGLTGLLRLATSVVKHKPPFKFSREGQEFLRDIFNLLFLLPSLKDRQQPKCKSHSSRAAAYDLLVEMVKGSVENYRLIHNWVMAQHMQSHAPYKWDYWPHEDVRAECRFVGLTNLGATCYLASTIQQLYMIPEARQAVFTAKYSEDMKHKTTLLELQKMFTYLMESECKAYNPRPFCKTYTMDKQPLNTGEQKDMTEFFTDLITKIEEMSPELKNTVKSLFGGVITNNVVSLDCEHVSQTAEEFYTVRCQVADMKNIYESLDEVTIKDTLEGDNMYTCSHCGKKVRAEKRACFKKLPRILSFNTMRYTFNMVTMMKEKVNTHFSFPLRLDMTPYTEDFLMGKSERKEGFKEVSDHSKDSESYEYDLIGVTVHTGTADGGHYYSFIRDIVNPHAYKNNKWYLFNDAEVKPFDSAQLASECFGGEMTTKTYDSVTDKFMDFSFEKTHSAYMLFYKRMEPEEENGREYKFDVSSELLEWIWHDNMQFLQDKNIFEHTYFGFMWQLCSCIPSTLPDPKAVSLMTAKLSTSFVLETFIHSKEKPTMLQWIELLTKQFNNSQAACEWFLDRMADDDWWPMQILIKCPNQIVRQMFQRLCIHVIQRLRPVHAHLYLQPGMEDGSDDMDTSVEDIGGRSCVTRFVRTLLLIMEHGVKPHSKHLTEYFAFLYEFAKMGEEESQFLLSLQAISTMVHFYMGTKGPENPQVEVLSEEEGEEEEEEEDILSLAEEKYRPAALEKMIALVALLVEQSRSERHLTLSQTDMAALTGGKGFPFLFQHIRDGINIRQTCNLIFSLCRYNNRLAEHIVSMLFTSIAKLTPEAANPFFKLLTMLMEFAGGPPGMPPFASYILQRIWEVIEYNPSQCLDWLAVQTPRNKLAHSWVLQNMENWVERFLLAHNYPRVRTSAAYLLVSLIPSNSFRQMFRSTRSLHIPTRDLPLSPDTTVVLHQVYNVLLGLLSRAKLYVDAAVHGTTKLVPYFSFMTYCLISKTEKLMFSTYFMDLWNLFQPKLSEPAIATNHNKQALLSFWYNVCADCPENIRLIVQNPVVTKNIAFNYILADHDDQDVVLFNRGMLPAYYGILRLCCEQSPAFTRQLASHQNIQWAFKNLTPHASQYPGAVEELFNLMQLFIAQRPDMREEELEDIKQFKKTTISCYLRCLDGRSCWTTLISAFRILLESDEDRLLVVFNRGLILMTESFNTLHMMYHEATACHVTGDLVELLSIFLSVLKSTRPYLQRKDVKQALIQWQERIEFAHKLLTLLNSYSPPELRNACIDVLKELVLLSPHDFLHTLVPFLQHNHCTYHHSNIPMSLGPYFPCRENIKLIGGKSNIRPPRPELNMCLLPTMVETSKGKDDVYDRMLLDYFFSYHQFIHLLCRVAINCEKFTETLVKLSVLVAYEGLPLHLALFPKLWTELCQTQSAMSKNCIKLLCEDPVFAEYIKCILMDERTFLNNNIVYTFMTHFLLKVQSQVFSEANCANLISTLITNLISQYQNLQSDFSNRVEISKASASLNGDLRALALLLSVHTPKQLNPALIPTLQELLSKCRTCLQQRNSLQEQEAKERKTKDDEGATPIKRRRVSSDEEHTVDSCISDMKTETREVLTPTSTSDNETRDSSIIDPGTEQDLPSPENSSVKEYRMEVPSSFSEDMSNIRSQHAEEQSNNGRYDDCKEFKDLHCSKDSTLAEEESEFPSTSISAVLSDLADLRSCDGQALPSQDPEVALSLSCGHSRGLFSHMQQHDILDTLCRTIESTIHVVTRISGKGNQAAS
inactive: [1]; compound concentration: 50uM 0.0562 | [1]; compound concentration: 200uM 0.0678 | [2]; compound concentration: 50uM -0.259 | [2]; compound concentration: 200uM -0.515 | [3]; compound concentration: 50uM -0.659 | [3]; compound concentration: 200uM 0.31 | [4]; compound concentration: 50uM 0.745 | [4]; compound concentration: 200uM -0.98 | [5]; compound concentration: 50uM -0.212 | [5]; compound concentration: 200uM -0.0537 | [6]; compound concentration: 0.78uM 0.221 | [6]; compound concentration: 1.56uM 0.0458 | [6]; compound concentration: 3.13uM 0.0621 | [6]; compound concentration: 6.25uM -0.0557 | [6]; compound concentration: 12.5uM -0.314 | [6]; compound concentration: 25uM 0.126 | [6]; compound concentration: 50uM 0.134 | [6]; compound concentration: 100uM 0.11 | [6]; compound concentration: 200uM -0.619 | [7]; compound concentration: 0.78uM -0.0727 | [7]; compound concentration: 1.56uM -0.0851 | [7]; compound concentration: 3.13uM -0.276 | [7]; compound concentration: 6.25uM -0.184 | [7]; compound concentration: 12.5uM -0.209 | [7]; compound concentration: 25uM -0.23 | [7]; compound concentration: 50uM -0.396 | [7]; compound concentration: 100uM 0.0355 | [7]; compound concentration: 200uM 0.0474 | [8]; compound concentration: 0.78uM 0.0344 | [8]; compound concentration: 1.56uM -0.271 | [8]; compound concentration: 3.13uM -0.199 | [8]; compound concentration: 6.25uM 0.0878 | [8]; compound concentration: 12.5uM 0.322 | [8]; compound concentration: 25uM -0.00214 | [8]; compound concentration: 50uM 0.198 | [8]; compound concentration: 100uM 0.181 | [8]; compound concentration: 200uM -0.295 | [9]; compound concentration: 50uM 0.165 | [10]; compound concentration: 50uM 0.0993 | [10]; compound concentration: 200uM 0.244 | [11]; compound concentration: 50uM 0.504 | [11]; compound concentration: 200uM 0.192 | [12]; compound concentration: 50uM 0.154 | [12]; compound concentration: 200uM -0.582 | [13]; compound concentration: 50uM 0.682 | [13]; compound concentration: 200uM -0.913 | [14]; compound concentration: 50uM 0.746 | [14]; compound concentration: 200uM -0.399 | [15]; compound concentration: 50uM -0.287 | [15]; compound concentration: 200uM -0.935 | [16]; compound concentration: 50uM -0.17 | [17]; compound concentration: 50uM 0.583 | [17]; compound concentration: 200uM -0.403 | [18]; compound concentration: 50uM 0.31 | [18]; compound concentration: 200uM -0.0396 | [19]; compound concentration: 50uM 0.689 | [19]; compound concentration: 200uM -0.0731 | [20]; compound concentration: 50uM -0.0579 | [20]; compound concentration: 200uM -0.14
active: [9]; compound concentration: 200uM -1.07 | [16]; compound concentration: 200uM -1.47

USP48 (UniProt Q86UV5)
inactive: [1]; compound concentration: 50uM 0.0438 | [1]; compound concentration: 200uM -0.229 | [2]; compound concentration: 50uM -0.0584 | [2]; compound concentration: 200uM -0.173 | [3]; compound concentration: 50uM 0.0472 | [3]; compound concentration: 200uM -0.0578 | [4]; compound concentration: 50uM 0.11 | [4]; compound concentration: 200uM -0.141 | [5]; compound concentration: 50uM -0.181 | [5]; compound concentration: 200uM 0.181 | [6]; compound concentration: 0.78uM -0.207 | [6]; compound concentration: 1.56uM -0.126 | [6]; compound concentration: 3.13uM -0.133 | [6]; compound concentration: 6.25uM -0.353 | [6]; compound concentration: 12.5uM -0.196 | [6]; compound concentration: 25uM -0.157 | [6]; compound concentration: 50uM -0.212 | [6]; compound concentration: 100uM -0.103 | [6]; compound concentration: 200uM -0.378 | [7]; compound concentration: 0.78uM -0.118 | [7]; compound concentration: 1.56uM 0.0156 | [7]; compound concentration: 3.13uM -0.424 | [7]; compound concentration: 6.25uM -0.193 | [7]; compound concentration: 12.5uM -0.0735 | [7]; compound concentration: 25uM -0.174 | [7]; compound concentration: 50uM -0.19 | [7]; compound concentration: 100uM -0.106 | [7]; compound concentration: 200uM -0.351 | [8]; compound concentration: 0.78uM -0.189 | [8]; compound concentration: 1.56uM -0.192 | [8]; compound concentration: 3.13uM -0.141 | [8]; compound concentration: 6.25uM -0.00525 | [8]; compound concentration: 12.5uM -0.0911 | [8]; compound concentration: 25uM -0.00111 | [8]; compound concentration: 50uM -0.0046 | [8]; compound concentration: 100uM -0.171 | [8]; compound concentration: 200uM -0.203 | [9]; compound concentration: 50uM -0.171 | [9]; compound concentration: 200uM -0.314 | [10]; compound concentration: 50uM -0.217 | [10]; compound concentration: 200uM -0.148 | [11]; compound concentration: 50uM -0.101 | [11]; compound concentration: 200uM -0.603 | [12]; compound concentration: 50uM -0.235 | [12]; compound concentration: 200uM -0.552 | [13]; compound concentration: 50uM -0.0688 | [13]; compound concentration: 200uM -0.18 | [14]; compound concentration: 50uM -0.0647 | [14]; compound concentration: 200uM -0.237 | [15]; compound concentration: 50uM -0.0292 | [15]; compound concentration: 200uM -0.259 | [16]; compound concentration: 50uM -0.214 | [16]; compound concentration: 200uM -0.0205 | [17]; compound concentration: 50uM -0.173 | [17]; compound concentration: 200uM -0.226 | [18]; compound concentration: 50uM -0.112 | [18]; compound concentration: 200uM -0.324 | [19]; compound concentration: 50uM -0.161 | [19]; compound concentration: 200uM -0.327 | [20]; compound concentration: 50uM -0.234 | [20]; compound concentration: 200uM -0.00963

OTUD7B (UniProt Q6GQQ9)
UniProt Q6GQQ9, sequence (Q6GQQ9 whole entry): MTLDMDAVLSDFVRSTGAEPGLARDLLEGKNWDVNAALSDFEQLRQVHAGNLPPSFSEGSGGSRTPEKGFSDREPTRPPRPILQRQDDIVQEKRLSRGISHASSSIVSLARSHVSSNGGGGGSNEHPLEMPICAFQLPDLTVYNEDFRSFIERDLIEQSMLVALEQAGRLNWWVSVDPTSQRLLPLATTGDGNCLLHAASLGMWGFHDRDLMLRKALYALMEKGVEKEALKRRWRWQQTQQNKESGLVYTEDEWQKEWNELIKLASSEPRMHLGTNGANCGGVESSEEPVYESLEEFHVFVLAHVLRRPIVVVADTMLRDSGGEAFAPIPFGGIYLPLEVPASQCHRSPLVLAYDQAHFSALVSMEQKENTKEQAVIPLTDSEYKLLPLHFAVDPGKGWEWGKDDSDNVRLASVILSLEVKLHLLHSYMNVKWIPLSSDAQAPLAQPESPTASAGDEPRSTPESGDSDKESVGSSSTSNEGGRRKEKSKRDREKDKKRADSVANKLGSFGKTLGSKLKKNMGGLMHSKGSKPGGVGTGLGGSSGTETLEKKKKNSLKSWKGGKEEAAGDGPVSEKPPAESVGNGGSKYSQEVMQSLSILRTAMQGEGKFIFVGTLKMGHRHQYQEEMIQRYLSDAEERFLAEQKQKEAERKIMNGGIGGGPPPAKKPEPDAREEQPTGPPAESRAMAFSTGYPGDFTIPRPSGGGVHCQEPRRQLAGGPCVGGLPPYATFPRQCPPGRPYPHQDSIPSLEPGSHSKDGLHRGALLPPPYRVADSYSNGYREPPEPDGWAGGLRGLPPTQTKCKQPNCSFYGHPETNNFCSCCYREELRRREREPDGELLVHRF
active: [2]; compound concentration: 50uM -1.97 | [2]; compound concentration: 200uM -4.51 | [3]; compound concentration: 200uM -1.65 | [4]; compound concentration: 50uM -4.9 | [4]; compound concentration: 200uM -5.48 | [5]; compound concentration: 50uM -2.66 | [5]; compound concentration: 200uM -4.52 | [6]; compound concentration: 12.5uM -1.66 | [6]; compound concentration: 25uM -2.4 | [6]; compound concentration: 50uM -3.12 | [6]; compound concentration: 100uM -3.17 | [6]; compound concentration: 200uM -3.5 | [7]; compound concentration: 50uM -1.03 | [7]; compound concentration: 100uM -1.55 | [7]; compound concentration: 200uM -2.65
inactive: [1]; compound concentration: 50uM -0.4 | [1]; compound concentration: 200uM -0.926 | [3]; compound concentration: 50uM -0.537 | [6]; compound concentration: 0.78uM -0.175 | [6]; compound concentration: 1.56uM -0.207 | [6]; compound concentration: 3.13uM -0.537 | [6]; compound concentration: 6.25uM -0.893 | [7]; compound concentration: 0.78uM -0.133 | [7]; compound concentration: 1.56uM -0.0966 | [7]; compound concentration: 3.13uM -0.116 | [7]; compound concentration: 6.25uM -0.27 | [7]; compound concentration: 12.5uM -0.226 | [7]; compound concentration: 25uM -0.495 | [8]; compound concentration: 0.78uM -0.224 | [8]; compound concentration: 1.56uM -0.562
